Screening results from PubChem.
RORg inh – blocks mouse ROR gamma transcriptional activity. Potency, µM (highest dose often 53.6 µM), actives largely listed as inhibitors. AID 2551. 5.4% of 310,000 active. P51450. Drosophila S2 Gal4-RORgamma UAS-luciferase reporter, 20 h; also: nearly all actives have a fitted effect of over 60% in size
Target sequence (P51450 whole entry, looked up, the tested form may be a part): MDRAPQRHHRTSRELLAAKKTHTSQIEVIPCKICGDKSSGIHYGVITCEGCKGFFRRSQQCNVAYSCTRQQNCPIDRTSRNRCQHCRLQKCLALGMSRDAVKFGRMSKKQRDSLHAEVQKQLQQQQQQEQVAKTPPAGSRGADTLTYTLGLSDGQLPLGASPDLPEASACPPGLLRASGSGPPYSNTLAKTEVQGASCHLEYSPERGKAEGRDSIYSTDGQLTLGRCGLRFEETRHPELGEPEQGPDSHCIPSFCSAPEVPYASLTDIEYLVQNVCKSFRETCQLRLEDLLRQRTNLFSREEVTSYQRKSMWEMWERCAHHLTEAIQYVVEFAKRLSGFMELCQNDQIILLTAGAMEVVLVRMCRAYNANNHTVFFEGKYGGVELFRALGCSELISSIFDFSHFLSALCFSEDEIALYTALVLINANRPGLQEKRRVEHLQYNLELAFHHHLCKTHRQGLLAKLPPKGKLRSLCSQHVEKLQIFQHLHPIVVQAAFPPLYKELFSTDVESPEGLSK
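ROR gamma transcriptional activity was tracked as Gal4-UAS luciferase output in stably transfected Drosophila Schneider cells, with compound added 1 hr before 700 uM copper sulfate induction and a 20 hr ambient-temperature incubation.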
SW480 rereplic – inducers of DNA re-replication in SW480 colon cancer cells; SW480 DNA re-replication, Hoechst DNA content imaging, 48 h; AID 624297; Potency, µM (titrated, usually from 46.1 µM), actives largely listed as activators; 1.8% of 340,000 active; also: nearly all actives have a fitted effect of over 55% in size
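Treated cells incubate 48 hr (37 C, 5% CO2), are stained 40 min with Hoechst, and nuclear fluorescence is enumerated; a rise in nuclei with high DNA signal marks re-replication.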
MCF10A rereplic – induces DNA re-replication in MCF 10a normal breast cells; MCF 10A DNA re-replication, Hoechst nuclear intensity, 48 h; Potency, µM (highest dose often 46.1 µM), usual class: activators; 2.9% of 350,000 active; AID 624296; also: nearly all actives have a fitted effect of over 50% in size
VP16 counter – inhibits Gal4-VP16 luciferase reporter, ROR gamma counter-screen; Drosophila S2 Gal4-VP16 UAS-luciferase, luminescence, 20 h; Potency, µM (highest dose often 53.6 µM), hits mostly inhibitors; 3.5% of 310,000 active; AID 2546;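 also: Gal4-VP16 expression switched on by copper sulfate through the metallothionein promoter; nearly all actives have a fitted effect of over 50% in size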
KB-V1 MDR tox – KB-V1 MDR subline cytotoxicity | KB-V1 MDR cells viability, CellTiter-Glo, 72 h | Potency, µM (doses to about 46.1 µM), actives largely listed as cytotoxic | 3.4% of 400,000 active | AID 1347076; also: nearly all actives have a fitted effect of over 60% in size
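Drug-selected KB-V1 cells, grown in DMEM lacking phenol red with 10% FBS, receive compound titrations; after three days at 37 degrees C, surviving cell ATP is quantified by CellTiter-Glo luminescence and responses normalized and curve-fitted.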
KB-3-1 cytotox – kills parental KB-3-1 adenocarcinoma cells; Potency, µM (top dose mostly 46.1 µM), hits mostly cytotoxic; 1.4% of 400,000 active; KB-3-1 viability, CellTiter-Glo ATP luminescence, 72 h; also: nearly all actives have a fitted effect of over 60% in size
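Viability of parental KB-3-1 cells, measured by CellTiter-Glo luminescence, followed a 72 h incubation at 37 °C with pinned compounds in phenol-red-free DMEM containing 10% FBS.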
Hits are given with their value; . = inactive; ? = inconclusive; / = no result shown; [ ] = another dose, or the depositor's remark. Hits are enriched below; roughly 10% of the tested compounds scored in any of these assays. Calls follow the shape of the dose curve; as a rule, active = well fitted curve in the direction sought with a large enough effect; inconclusive = small, poorly fitted or top-dose-only effect, or another doubt; inactive = no such curve, though single readings can be large; an effect the other way counts as inactive or inconclusive.

SMILES | RORg inh | SW480 rereplic | MCF10A rereplic | VP16 counter | KB-V1 MDR tox | KB-3-1 cytotox
O=C(N/N=C/c1ccco1)c1cc(-c2cccc(Br)c2)nc2ccccc12 | 3.16µM | . | ? | 5.62µM | ? | ?
COCCn1c(N)c(C(=O)Nc2sc3c(c2C(=O)OC)CCCC3)c2nc3ccccc3nc21 | . | . | . | . | . | .
COc1cccc(N2CCN(C(=O)c3ccc4c(Cl)c5c(nc4c3)CCCC5)CC2)c1 | / | / | / | / | . | .
CCOC(=O)c1cc(OCc2csc(-c3ccccc3)n2)cc(C(=O)OCC)c1 | / | / | / | / | . | .
CCSc1ncc(Cl)c(C(=O)Nc2ccc(S(=O)(=O)N(C)c3ccccc3)cc2)n1 | / | / | / | / | . | .
COc1ccc(-c2nc(C#N)c(N3CCCCC3)o2)cc1 | . | . | . | . | . | .
CC1CCc2c(c3ccccc3n2C(=O)CCl)C1 (stereo not given) | ? | . | 18µM | ? | ? | ?
CCC(=O)N1CCN(c2nc3ccccc3s2)CC1 | ? | . | . | . | . | ?
O=C1c2cccnc2C(=O)N1c1nc(-c2ccccc2)cs1 | / | / | / | / | . | .
COc1ccccc1NC(=S)NCc1ccc(S(N)(=O)=O)cc1 | . | . | . | . | . | .
CCN(CC)S(=O)(=O)c1ccc(N/N=C(\C)c2ccc3c(c2)OCO3)c([N+](=O)[O-])c1 | . | ? | . | . | ? | .
CC(C)Cn1c(-c2ccccc2)nc(=S)c2c1CCCC2 | 20µM | . | . | . | . | .
COCCNC(=S)N/N=C(\C)c1ccccc1F | 3.5µM | . | . | 20µM | . | .
COc1ccc(C=NNc2ccc([N+](=O)[O-])cn2)cc1 | / | . | . | / | . | .
O=C(CSc1nc2c(c(=O)[nH]1)CCC2)Nc1cccc(O)c1 | / | / | / | / | . | .
Cc1cc(=O)n(CC(=O)N2CCCc3ccccc32)c2c1c(C)nn2-c1cccc(F)c1 | / | / | / | / | . | .
O=C(Nc1ccc(C(F)(F)F)cc1)C1CCN(S(=O)(=O)c2ccc(N3CCCC3=O)cc2)CC1 | . | . | . | 3.5µM | . | .
CC(C)(C)NC[C@@H](O)COc1nsnc1N1CCOCC1 | . | / | / | . | / | /
CC(C)c1nnc(NC(=O)Cc2ccccc2[N+](=O)[O-])s1 | . | . | ? | . | 23µM | .
Cc1cc(C)c2nc(Cl)c(C3NC(=O)c4ccccc4N3)cc2c1 (stereo not given) | . | . | ? | . | . | .
C[C@@H](NC(=O)c1nc[nH]c1C(=O)NCC(=O)OCc1ccccc1)c1ccccc1 | 8.9µM | . | . | ? | . | .
CC(C)c1cc2c(c(O)c1O)[C@@]13CCCC(C)(C)C1CC2OC3=O (stereo not given in full) | 14.1µM | ? | ? | ? | . | ?
COc1ccc(NC(=S)NNC(=O)CNc2ccc(Cl)cc2)cc1 | 5.62µM | . | . | 7.94µM | . | .
CNc1cc(CSc2ccc(Cl)cc2)nc(C)n1 | . | 5.17µM | . | ? | . | .
O=C(O)c1cc(/C=C/c2ccc(N3CCOCC3)c([N+](=O)[O-])c2)nc2ccccc12 | . | . | . | ? | . | .
SMILES | RORg inh | SW480 rereplic | MCF10A rereplic | VP16 counter | KB-V1 MDR tox | KB-3-1 cytotox
COc1cc(/C=C2/SC(=NCc3ccccc3)N(Cc3ccccc3)C2=O)ccc1O | . | . | 5.8µM | . | ? | .
Cc1ccc(NC(=O)c2ccc(NCCN)c([N+](=O)[O-])c2)cc1 | 6.3µM | ? | . | . | . | ?
Cn1c(/C(C#N)=C(\O)c2ccc([N+](=O)[O-])s2)nc2ccccc21 | . | . | . | . | . | .
Cc1ccc(/C=C/C(=O)c2ccc([N+](=O)[O-])o2)cc1 | / | 1.5µM | 3.3µM | / | ? | .
O=CNc1ccc2c(c1)Cc1cccc(NC=O)c1-2 | / | . | . | / | 6.5µM | ?
Cc1cccc(NC(=O)c2ccc(CN3CCc4ccccc4C3)cc2)c1C | . | . | 23µM | . | ? | ?
CC1Cn2cc(C(=O)Nc3cccc(C(F)(F)F)c3)c(=O)c3c(Cl)ccc(c32)O1 (stereo not given) | / | / | / | / | . | .
COc1ccc(C(=O)CC(=O)c2ccccc2O)cc1 | 7.9µM | . | . | 6.3µM | . | .
CC(C)CC(N)c1csc(Nc2cnccn2)n1 (stereo not given) | / | / | / | / | . | .
Nn1cnnc1N/N=C/c1ccc(F)cc1 | ? | . | ? | ? | . | .
Cc1cc(NC(=S)NC(=O)C2CC2)ccc1Br | 2.51µM | . | ? | 2.51µM | . | .
FC(F)(F)c1nc(N2CCCC2)ncc1-c1nnnn1-c1ccc(Cl)cc1 | . | . | ? | 16µM | 15µM | ?
Cc1[nH]c2ccc(C(=O)OCC(=O)NC3(C#N)CCCCC3)cc2c1C | / | . | . | / | . | .
O=C(NCCOc1ccccc1)C1Nc2ccc(C(F)(F)F)cc2C2c3ccccc3CC12 (stereo not given) | / | . | ? | / | . | ?
C=CCN1C(=O)/C(=c2\sc3nc(=O)c(Cc4ccccc4Cl)nn3c2=O)c2ccccc21 | 13µM | . | . | ? | . | .
COC(=O)c1ccccc1NCC(=O)c1ccc(OC)cc1 | . | ? | ? | 18µM | . | .
O=C1C(C2=C(O)c3ccccc3C2=O)=Nc2ccccc21 | . | ? | 23.1µM | ? | 7.31µM | ?
CCOC(=O)c1c2c3c(cccc3[nH]c1=O)C(=O)c1ccccc1-2 | . | . | . | . | . | .
Cc1nc(C)c(C(=O)NCc2ccc(Cl)cc2)o1 | . | . | . | ? | . | .
O=C1CN(C(=O)c2ccc(Cl)cc2Cl)C(c2ccc(F)cc2)c2cc(F)ccc2N1 (stereo not given) | / | / | / | / | . | .
COc1cccc(-c2nnc(NC(C)=O)o2)c1 | ? | . | . | ? | . | .
O=C(Nc1nn(Cc2ccc(Cl)cc2)cc1Br)c1ccc(COc2ccccc2Cl)o1 | . | . | . | . | 16µM | ?
CCCc1cc(=O)oc2c(C)c3c(cc12)CN(CCc1ccc(Cl)cc1)CO3 | / | / | / | / | . | .
CC(C)C(=O)NC(=S)Nc1ccccc1N1CCN(C(=O)c2ccc(Cl)cc2)CC1 | 5.6µM | ? | . | 5µM | ? | .
NC(=O)c1ccsc1NC(=O)c1ccc([N+](=O)[O-])o1 | / | ? | 3.66µM | / | ? | ?
COc1ccc(-c2cn[nH]c2-c2ccc(OCc3ccc(F)cc3)cc2O)cc1OC | 1.58µM | 18.4µM | 20.6µM | 3.55µM | ? | ?
COc1ccc(-n2nc(-c3ccc(C)cc3)c3cnc4cc(F)c(F)cc4c32)cc1 | / | / | / | / | . | .
CSc1nnc(-c2sc3cc(C(F)(F)F)cnc3c2-c2ccccn2)n1C | . | . | . | . | 18.4µM | ?
